# In the supplement of paper PMC9694430:
# Assays:
# Assay in all cases: thermal shift delta Tm vs DMSO control; higher = stronger stabilization (binding)
# Settings in all cases: 12.5 µM; protein concentration 2 µM
# LOC_OS02G45750-cb003 = test system: LOC_OS02G45750-cb003
# Procedure, shortened: (§1)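 Rice kinase domain constructs were expressed in E. coli, purified, and tested by differential scanning fluorimetry with compound added in DMSO. Each well of a 96-well plate held 19.5 μl of 2 μM kinase in 100 mM potassium phosphate pH 7.5, 150 mM NaCl, 10% glycerol and 5 × SYPRO Orange, and fluorescence was read from 25°C to 95°C at 0.05°C/s. The melting temperature shift is the mean of triplicates, taken against protein with DMSO alone after Boltzmann fitting.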
# LOC_OS02G54510-cb004 = test system: LOC_OS02G54510-cb004
# Procedure, shortened: as §1
# LOC_OS03G04050-cb001 = test system: LOC_OS03G04050-cb001
# Procedure, shortened: as §1
# LOC_OS03G12390-cb001 = test system: LOC_OS03G12390-cb001
# Procedure, shortened: as §1
# LOC_OS03G27990-cb004 = test system: LOC_OS03G27990-cb004
# Procedure, shortened: as §1
# LOC_OS03G50450-cb001 = test system: LOC_OS03G50450-cb001
# Procedure, shortened: as §1
# LOC_OS03G50810-cb003 = test system: LOC_OS03G50810-cb003
# Procedure, shortened: as §1
# LOC_OS04G35114-cb001 = test system: LOC_OS04G35114-cb001
# Procedure, shortened: as §1
# LOC_OS04G38480-cb003 = test system: T1, LOC_OS04G38480-cb003
# T1 sequence (whole entry): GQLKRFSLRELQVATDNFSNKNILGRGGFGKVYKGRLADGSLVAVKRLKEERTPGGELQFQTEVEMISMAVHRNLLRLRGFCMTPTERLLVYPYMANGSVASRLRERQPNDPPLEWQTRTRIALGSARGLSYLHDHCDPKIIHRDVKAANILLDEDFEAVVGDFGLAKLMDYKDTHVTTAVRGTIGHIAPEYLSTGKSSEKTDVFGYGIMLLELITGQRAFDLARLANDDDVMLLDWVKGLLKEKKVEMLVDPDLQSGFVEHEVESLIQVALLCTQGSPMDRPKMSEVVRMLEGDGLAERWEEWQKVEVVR
# Procedure, shortened: as §1
# LOC_OS04G41100-cb001 = test system: T2, LOC_OS04G41100-cb001
# T2 sequence (whole entry): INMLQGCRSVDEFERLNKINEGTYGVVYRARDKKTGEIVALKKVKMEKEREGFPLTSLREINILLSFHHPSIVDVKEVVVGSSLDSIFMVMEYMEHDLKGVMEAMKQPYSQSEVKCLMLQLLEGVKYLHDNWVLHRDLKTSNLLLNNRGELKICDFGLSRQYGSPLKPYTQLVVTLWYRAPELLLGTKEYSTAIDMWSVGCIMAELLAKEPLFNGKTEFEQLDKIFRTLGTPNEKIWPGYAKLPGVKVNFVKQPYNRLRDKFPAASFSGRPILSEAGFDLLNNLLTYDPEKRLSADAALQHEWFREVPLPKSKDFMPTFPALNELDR
# Procedure, shortened: as §1
SMILES,thermal shift delta Tm (LOC_OS02G45750-cb003),thermal shift delta Tm (LOC_OS02G54510-cb004),thermal shift delta Tm (LOC_OS03G04050-cb001),thermal shift delta Tm (LOC_OS03G12390-cb001),thermal shift delta Tm (LOC_OS03G27990-cb004),thermal shift delta Tm (LOC_OS03G50450-cb001),thermal shift delta Tm (LOC_OS03G50810-cb003),thermal shift delta Tm (LOC_OS04G35114-cb001),thermal shift delta Tm (LOC_OS04G38480-cb003),thermal shift delta Tm (LOC_OS04G41100-cb001)
Cc1cc(CS(=O)(=O)c2ccccc2)cc(OCc2ccc(CN3CCC[C@@H]3CO)cc2)c1,-0.41 °C,0.16 °C,0.65 °C,-0.25 °C,0.41 °C,0.6 °C,0.23 °C,0.57 °C,0.83 °C,0.44 °C
CCOC(=O)c1cnc2ccc(-c3cncc(NS(=O)(=O)c4ccccc4)c3)cn12,1.34 °C,0.07 °C,0.25 °C,0.45 °C,0.16 °C,0.7 °C,0.65 °C,1.78 °C,1.81 °C,0.65 °C
Cc1c[nH]c2nc(Nc3ccc(N4CCN(C)CC4)c(F)c3)nc(-c3cccc(CC#N)c3)c12,11.6 °C,3.94 °C,0.91 °C,13 °C,8.79 °C,8.2 °C,9.84 °C,12.4 °C,6.06 °C,1.61 °C
Cn1cc(-c2ccc3nnc(Sc4ccc5ncccc5c4)n3n2)cn1,0.93 °C,0.23 °C,0.63 °C,-0.22 °C,0.45 °C,0.82 °C,0.32 °C,0.81 °C,1.04 °C,0.48 °C
CC[C@@H]1C(=O)N(C)c2cnc(Nc3ccc(C(=O)N[C@H]4CC[C@H](N5CCN(CC6CC6)CC5)CC4)cc3OC)nc2N1C(C)C [Volasertib (BI 6727)],1.95 °C,0.58 °C,0.68 °C,0.73 °C,0.69 °C,1.23 °C,0.54 °C,1 °C,0.84 °C,0.24 °C
CCCCCCCCCCCCc1ccc(S(=O)(=O)Nc2nncs2)cc1,-1.65 °C,-0.17 °C,0.7 °C,-0.22 °C,0.29 °C,-0.07 °C,-0.06 °C,0.41 °C,0.58 °C,0.45 °C
COc1cc2ncnc(Oc3ccc(CC(=O)Nc4cnn(C(C)C)c4)cc3)c2cc1OC,0.54 °C,0.74 °C,0.53 °C,0.37 °C,0.19 °C,0.01 °C,0.5 °C,2.1 °C,1.49 °C,0.32 °C
CC(C)CC(NC(=O)C(Cc1ccccc1)NC(=O)C(CCC(N)=O)NC(=O)C(Cc1ccc(O)cc1)NC(=O)C(C)NC(=O)CNC(=O)C(CCCCN)NC(=O)C(Cc1c[nH]c2ccccc12)NC(=O)C(NC(=O)C(Cc1c[nH]c2ccccc12)NC(=O)C(CCCCN)NC(=O)CNC(=O)C(CC(N)=O)NC(=O)C(CCC(=O)O)NC(=O)C(Cc1c[nH]c2ccccc12)NC(=O)C(NC(=O)C(Cc1c[nH]c2ccccc12)NC(=O)C(CO)NC(=O)CNC(=O)C1CCCN1C(=O)C(Cc1c[nH]c2ccccc12)NC(=O)C(CCC(N)=O)NC(=O)C(Cc1ccccc1)NC(=O)CNC(=O)C(N)Cc1c[nH]cn1)C(C)O)C(C)O)C(=O)NC(CCCCN)C(=O)NCC(=O)NCC(=O)NCC(=O)NCC(=O)NC(CO)C(=O)NC(CCCNC(=N)N)C(=O)NC(CCCNC(=N)N)C(=O)NC(CCCNC(=N)N)C(=O)NC(CCCNC(=N)N)C(=O)NC(CCCNC(=N)N)C(=O)NC(CCCNC(=N)N)C(=O)NC(CCCNC(=N)N)C(=O)NC(CCCNC(=N)N)C(=O)NC(CCCNC(=N)N)C(=O)O (stereo not given),0.69 °C,0.13 °C,0.6 °C,-3.52 °C,-3.62 °C,0.05 °C,-1.39 °C,0.3 °C,4.04 °C,0.4 °C
CC(C)[C@H](CO)Nc1nc(Nc2cccc(Cl)c2)c2ncn(C(C)C)c2n1 [Purvalanol A],5.95 °C,2.06 °C,0.15 °C,3.95 °C,3.63 °C,7.22 °C,2.8 °C,6.09 °C,1.87 °C,0.54 °C
C=CC(=O)Nc1cc(Nc2nccc(-c3cn(C)c4ccccc34)n2)c(OC)cc1N(C)CCN(C)C [Osimertinib (AZD9291)],1.63 °C,0.52 °C,0.78 °C,4.71 °C,0.93 °C,0.74 °C,2.65 °C,6.25 °C,2.86 °C,0.51 °C
Cc1cc(CN2CCN(c3c(Br)cnc4nc(-c5ccc(N6CCN(C)CC6)cc5)[nH]c34)CC2)no1,11.1 °C,0.56 °C,0.42 °C,2.08 °C,1.47 °C,4.97 °C,4 °C,3.09 °C,2.28 °C,0.48 °C
CC(=O)O/N=C1/C(c2c(O)[nH]c3cc(Br)ccc23)=Nc2ccccc21 [BIO-acetoxime],9.18 °C,2.31 °C,1.28 °C,-0.22 °C,0.36 °C,-0.71 °C,5.4 °C,5.86 °C,-0.03 °C,0.88 °C
"O=c1cc(-c2ccccc2)oc2c(O)c(O)ccc12 [7,8-Dihydroxyflavone]",1.01 °C,0.54 °C,1.54 °C,0.5 °C,0.49 °C,0.77 °C,0.46 °C,-0.74 °C,0.33 °C,-0.06 °C
C[C@@H]1COC(Nc2ccc3ncnc(Nc4ccc(OCc5nccs5)c(Cl)c4)c3c2)=N1 [Varlitinib],1.53 °C,0.27 °C,0.48 °C,0.13 °C,0.32 °C,0.46 °C,0.41 °C,1.59 °C,1.56 °C,0.59 °C
CS(=O)(=O)CCNCc1ccc(-c2ccc3ncnc(Nc4ccc(OCc5cccc(F)c5)c(Cl)c4)c3c2)o1 [Lapatinib],0.06 °C,-0.31 °C,0.53 °C,1.17 °C,0.47 °C,1.2 °C,1.16 °C,2.03 °C,3.11 °C,0.92 °C
O=C1NC(=O)/C(=C/c2ccc3nccc(-c4ccncc4)c3c2)S1,1.29 °C,0.51 °C,0.38 °C,2.47 °C,0.28 °C,0.79 °C,0.4 °C,7.2 °C,1.96 °C,0.48 °C
FC(F)c1nc2ccccc2n1-c1nc(N2CCOCC2)nc(N2CCOCC2)n1,0.78 °C,0.23 °C,0.44 °C,0.51 °C,0.31 °C,0.75 °C,0.35 °C,0.03 °C,1.98 °C,0.9 °C
CNc1nc(Nc2cn(C(C)(C)C#N)nc2C)ncc1C(F)(F)F,0.99 °C,0.1 °C,0.32 °C,0.28 °C,0.39 °C,0.78 °C,0.62 °C,1.36 °C,1.34 °C,0.22 °C
CC#CC(=O)N1CCC[C@H]1c1nc(-c2ccc(C(=O)Nc3ccccn3)cc2)c2c(N)nccn12 [Acalabrutinib (ACP-196)],1.09 °C,0.55 °C,0.39 °C,-0.37 °C,0.24 °C,0.4 °C,0.38 °C,0.89 °C,1.22 °C,0.5 °C
COc1cc2c(cc1OC)[C@@H]1C(=O)c3ccc4c(c3O[C@@H]1CO2)C=CC(C)(C)O4 [Deguelin],0.46 °C,-0.02 °C,0.25 °C,-0.38 °C,0.07 °C,0.4 °C,0.24 °C,0.63 °C,1.39 °C,0.34 °C
CCn1c(=O)c(-c2ccc(-c3cncs3)cc2Cl)cc2cnc(Nc3ccc(N4CCN(C)CC4)cc3)nc21,1.17 °C,0.43 °C,0.71 °C,-0.41 °C,0.34 °C,1.1 °C,0.27 °C,0.85 °C,0.15 °C,0.58 °C
